# ChEMBL document CHEMBL4513216, “Probing the Open Global Health Chemical Diversity Library for Multistage-Active Starting Points for Next-Generation Antimalarials” (ACS Infect Dis, 2020)
# The whole screen tested about 69,000 compounds, of which about 8,600 (12%) showed an effect of 50% or more. This is one part of a sample in which strong results are shown more often than they occur.
# System: Plasmodium berghei
# Test: Screen against P. berghei liver stage (PbLuc), transformed with Luciferase, at 10uM
# Type: functional, HepG2
# Details: tested at 10 uM
row,Compound,INHIBITION [%]
1,CCn1nc(C)c2nc(C(C)C)nc(NCCCn3ccnc3)c21,-13.085
2,Cc1ccc(NC2CCN(C(=O)c3cc(C)no3)CC2)nn1,-25.85
3,COc1cccc(CNc2nc(C)cc(C)n2)c1OC,-11.7
4,NS(=O)(=O)NCc1cc(-c2ccc(C(F)(F)F)cc2)n[nH]1,57.5
5,Cc1nc(C(C)C)sc1C(C)N(C)C(=O)c1ccc(=O)n(C)n1 (stereo not given),-19.7
6,Cc1nc(N2CCC(C(O)c3nccn3C)CC2)c2nc(C)oc2n1 (stereo not given),42.1
7,CCNc1cc2c(nn1)CCN(C(=O)CCc1c(C)noc1Cl)C2,0.411
8,O=C(CCSc1ccccc1F)NCc1cccnc1,-0.514
9,O=S(=O)(NCc1cccnc1OC1CCCC1)N1CCCCC1,21.9
10,Cc1nc(CN2CCOCC3(CCN(c4ncccn4)CC3)C2)cs1,27.6
11,Cc1sc2c(C3CCCN(C(C)C)C3)nc(C)n2c1C (stereo not given),-12.9
12,c1nc(CN2CCCC(Cc3ccc(NC4CCCC4)nn3)C2)c[nH]1 (stereo not given),13.7
13,CC(C)(N)c1cn(C2CCN(c3ncccc3Cl)CC2)nn1,30.4
14,Cc1nc(C)n(CC2CCCN2Cc2cn3ccccc3n2)n1 (stereo not given),-17.6
15,O=C(Nc1ccccc1C(=O)NCCN1CCOCC1)c1ccco1,38.7
16,COc1ccc(C)cc1C(C)NCc1cnnn1C (stereo not given),0.818
17,Cc1cnc(C)c(Oc2ccc(Cl)c(CN3CCCC3)c2Cl)n1,90.3
18,CC(C)[C@H]1CN(C(=O)CO)C[C@@H]1N(C)C,14
19,O=C(Cc1ccc2c(c1)CCCC2)N[C@@H]1CC[C@@H](n2ccnc2)[C@@H]1O,64.9
20,CC(NCc1cccnc1)c1cc2c(cc1Br)OCCO2 (stereo not given),15
21,CC(NC(=O)NCc1ccoc1)c1ccc2c(c1)CCC(=O)N2 (stereo not given),36.4
22,COc1ccc(CNC(C)c2ccc(Cl)cc2)c(OC)c1OC (stereo not given),56
23,COCC(=O)N1CC[C@@H](OCC2CC2)[C@@H]1Cc1cccnc1,-31.4
24,O=C(O)[C@@H]1CN(C(=O)CCC(F)(F)F)C[C@H]1c1ccncc1,11.6
25,CC(C)(C)C(=O)N[C@H]1CC[C@H](Nc2nccc(-c3ccncc3)n2)C1,18.7

row,Compound,INHIBITION [%]
1,CCN1CCN(C(C)CNC(=O)Nc2cnn(CC)c2)CC1 (stereo not given),44.1
2,Cc1ccc(CN2Cc3nccn3CC(Cn3cccn3)C2)s1 (stereo not given),45.7
3,CCOc1ccccc1N1CCN(c2nnc(C)o2)CC1,7.4
4,CCC[C@H]1CN(C(=O)CCn2ccccc2=O)C[C@@H]1NS(C)(=O)=O,-7.98
5,CCC(O)CN(Cc1ccccc1)S(=O)(=O)c1cnc(C)s1 (stereo not given),52.6
6,N#Cc1cc(S(N)(=O)=O)ccc1N1CCc2c(Cl)cccc2C1,9.52
7,CCCNC(=O)c1ccc(S(=O)(=O)NC2(COC)CCCC2)cc1,56.3
8,CS(=O)(=O)CCCN1CCN(C(C#N)c2ccccc2)CC1 (stereo not given),21.2
9,Cc1cccc(CN2C[C@@H](C)[C@@]3(CCN(CC(=O)N(C)C)C3=O)C2)c1,2.58
10,O=C(c1ccccc1)N1CCC2(CC1)CC(Oc1ccccc1)CO2 (stereo not given),52
11,Cc1cc(C)c(CNC(=O)N(C)Cc2cccc(C#N)c2)c(=O)[nH]1,-3.7
12,Cc1[nH]c2ccccc2c1-c1ccnc(NCCN2CCOCC2)n1,62.2
13,COc1c(C2CCCN2C(=O)c2c(C)noc2C(C)C)c(C)nn1C (stereo not given),35.9
14,CCn1c(CC2CCN(C(=O)C3COCCO3)CC2)nn(C)c1=O (stereo not given),9.56
15,COc1ccc(-c2noc(CN3CCN(c4cnccn4)CC3)n2)cc1,47
16,O=C(c1cncs1)N1CCC(Cc2cnc3[nH]ccc3c2)CC1,64.1
17,Cc1nnc(CN2CCCC(CCc3ccccc3C(F)(F)F)C2)o1 (stereo not given),27.2
18,NS(=O)(=O)CCCNC(=O)C1(c2cccc(Cl)c2)CC1,11.8
19,Cc1cc(C(=O)NCCC(C)C)ccc1NS(C)(=O)=O,65.6
20,COCCc1noc(-c2cc(Cl)c3c(c2)OCCCO3)n1,-119
21,Cn1ccnc1CN1CCC2(CC1)CCN(c1ccccc1)C2=O,16.6
22,CC(C)C1CN(C(=O)c2cn3cc(Cl)cnc3n2)CCCN1CC1CC1 (stereo not given),60.3
23,Cc1nc2c(c(C)c1CC(=O)NCc1ccc(F)cc1)c(=O)[nH]n2C,-12.1
24,O=C(c1sccc1-n1cnnn1)N1CCCCC1,17.4
25,O=C(NCCNc1ncccn1)C1CC(=O)N(CC(F)(F)F)C1 (stereo not given),19.5

row,Compound,INHIBITION [%]
1,CN1C(=O)C(c2ccccc2)CC12CCN(CCO)CC2 (stereo not given),-9.26
2,Cc1cc(S(=O)(=O)N(CC(N)=O)CC(C)C)ccc1Br,60.3
3,CCc1cc(O)n2nc(C3CCCN3C(=O)c3ccccn3)cc2n1 (stereo not given),18.85
4,Cc1nc(C)n(C2CCCN(C(=O)CCc3cn(C)nc3C)C2)n1 (stereo not given),21.5
5,CC(=O)NCC1CCN(C(=O)c2ccc(Sc3ccccn3)cc2)CC1,14.4
6,CN(Cc1noc(C2CC2)n1)C1CCN(CCc2cnn(C)c2)C1 (stereo not given),11.2
7,COc1ccccc1C(=O)NC(CC(=O)O)c1cccs1 (stereo not given),-9.14
8,COc1cccc(CC(=O)NCC(Cc2ccc(F)cc2)C(N)=O)c1 (stereo not given),8.99
9,COc1cc(C(=O)N(C)Cc2nccn2CC(F)(F)F)ccc1C,10.7
10,Cc1cc(C(=O)NCc2ccc(F)cc2)c2c(C3CCCN3)noc2n1 (stereo not given),31.7
11,Cc1ncccc1Oc1cncc(C2CCCN2Cc2cncn2C)n1 (stereo not given),32.8
12,O=C(CCN1CCc2ccccc21)N1C[C@@H](O)[C@H](N2CCOCC2)C1,-8.12
13,Cc1cnn(CCNCC(=O)NCCOc2ccccc2)c1,57.2
14,O=C(NCC1CCOCC1)[C@H]1C[C@@H]2CCN(c3nncs3)C[C@@H]2O1,24.3
15,OC(COCc1ccco1)CSc1nnc2ccccn12 (stereo not given),14.8
16,COCCNC(=O)Cc1cnc(-n2cccc2)s1,41.1
17,CCn1cc(Br)c(C(=O)NCc2ccccc2)n1,17
18,Cc1cn2c(n1)C(CNCC1=Cc3ccccc3OC1)CCC2 (stereo not given),88.5
19,CS(=O)(=O)N1CC[C@]2(C[C@@H](Oc3ccccn3)CO2)C1,29
20,O=C(C1CCC2(CCN(c3nncs3)CC2)C1)N1CCCC1 (stereo not given),-16.9
21,COC(=O)CCC(=O)N(Cc1ccc2cc[nH]c2c1)C1CC1,-8.8
22,CC(C)(C)c1cc(CN2C[C@H]3CC[C@@H](C2)N(Cc2ccccn2)C3)n[nH]1,33.3
23,Cc1nn(C)c(C)c1C1CCCN1Cc1cccc(OCC(N)=O)c1 (stereo not given),72.9
24,CC(C)(C)c1cnc(CN2CCC(NC(=O)Nc3ccccc3)CC2)o1,39.4
25,CC(O)c1cn(Cc2ccccc2)nn1 (stereo not given),-1.84
